Test results taken from PubChem BioAssay AID1159580 (chemical genetic matrix, 2015).
“And” between values parts separate entries of the source, which are not always exact repeats. Equal values may be shown once. Screen size: about 5,500 compounds; about 2,000 (36%) were called active. About 18% were inconclusive and are not listed. Cut-off read from the data, not from the text of the source: active = normalized growth mostly below about 0.91 (no sharp cut-off); inconclusive = no clear call, values can overlap the other calls; inactive = mostly above about 0.92. This is one part of the list.

Assay: chemical genetic growth profiling, strain panel (AID 1159580);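 note: tested at 20 µM; growth read once vehicle control cultures reached saturation at 30 °C; 1 = growth at the plate median or of vehicle wells; lower values mean less growth of the strain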
Settings: S. cerevisiae deletion strains, growth OD

Measured: normalized growth

C=CCN1CC[C@]23c4c5ccc(O)c4OC2C(=O)CC[C@@]3(O)[C@H]1C5 (stereo partly specified)
inactive: locus YAL013W, strain DEP1, hits give low values 1.01 | locus YAL021C, strain ccr4, hits give low values 0.935 | locus YAL026C, strain drs2, hits give low values 0.979 | locus YAL030W, strain snc1, hits give low values 0.974 | locus YBL061C, strain skt5, hits give low values 0.978 | locus YBR009C, strain hhf1, hits give low values 0.987 | locus YBR021W, strain FUR4, hits give low values 1.01 | locus YBR023C, strain chs3, hits give low values 0.972 | locus YBR171W, strain sec66, hits give low values 0.974 | locus YBR229C, strain ROT2, hits give low values 1 | locus YBR231C, strain swc5, hits give low values 0.969 | locus YBR279W, strain paf1, hits give low values 0.955 | locus YCL011C, strain gbp2, hits give low values 0.941 | locus YCL016C, strain dcc1, hits give low values 0.986 | locus YCL029C, strain bik1, hits give low values 0.996 | locus YCL061C, strain MRC1, hits give low values 0.979 | locus YCL069W, strain vba3, hits give low values 0.946 | locus YCR088W, strain abp1, hits give low values 0.98 | locus YDL005C, strain med2, hits give low values 0.943 | locus YDL035C, strain GPR1, hits give low values 1.02 | locus YDL040C, strain nat1, hits give low values 0.967 | locus YDL074C, strain BRE1, hits give low values 1.05 | locus YDL101C, strain DUN1, hits give low values 1.02 | locus YDL134C, strain PPH21, hits give low values 1 | locus YDL185W, strain tfp1, hits give low values 1.01 | locus YDL192W, strain arf1, hits give low values 0.988 | locus YDR001C, strain nth1, hits give low values 0.971 | locus YDR069C, strain doa4, hits give low values 0.943 | locus YDR101C, strain arx1, hits give low values 0.989 | locus YDR137W, strain rgp1, hits give low values 0.959 | locus YDR150W, strain NUM1, hits give low values 1 | locus YDR159W, strain sac3, hits give low values 0.962 | locus YDR162C, strain NBP2, hits give low values 1.01 | locus YDR195W, strain ref2 0.955 | locus YDR297W, strain sur2, hits give low values 0.962 | locus YDR318W, strain mcm21, hits give low values 1 | locus YDR334W, strain swr1, hits give low values 0.95 | locus YDR335W, strain msn5, hits give low values 0.974 | locus YDR388W, hits give low values 1 | locus YDR392W, strain spt3, hits give low values 0.877 | locus YDR502C, strain sam2, hits give low values 0.984 | locus YEL003W, strain gim4, hits give low values 0.936 | locus YEL037C, strain rad23, hits give low values 0.954 | locus YEL061C, strain CIN8 (second series), hits give low values 0.962 | locus YEL061C, strain CIN8, hits give low values 1.01 | locus YER015W, strain faa2, hits give low values 0.97 | locus YER016W, strain bim1, hits give low values 0.972 | locus YER110C, hits give low values 0.992 | locus YER111C, strain swi4, hits give low values 0.97 | locus YER155C, strain BEM2 (second series), hits give low values 0.979 | locus YER155C, strain BEM2, hits give low values 1.01 | locus YER167W, strain BCK2, hits give low values 0.989 | locus YFR010W, strain ubp6, hits give low values 0.953 | locus YGL078C, strain dbp3, hits give low values 1 | locus YGL086W, strain mad1, hits give low values 0.993 | locus YGL167C, strain pmr1, hits give low values 0.961 | locus YGL173C, strain kem1, hits give low values 0.971 | locus YGL227W, strain vid30, hits give low values 0.97 | locus YGL240W, strain doc1, hits give low values 0.961 | locus YGL248W, strain PDE1, hits give low values 1.01 | locus YGL253W, strain hxk2, hits give low values 0.974 | locus YGR078C, strain PAC10, hits give low values 1.03 | locus YGR135W, strain pre9, hits give low values 0.99 | locus YGR229C, strain SMI1, hits give low values 1 | locus YGR252W, strain gcn5, hits give low values 0.997 | locus YHR013C, strain ard1, hits give low values 0.926 | locus YHR027C, strain rpn1, hits give low values 0.97 | locus YHR030C, strain SLT2, hits give low values 1 and 0.989 | locus YHR079C, strain IRE1 (second series), hits give low values 1 | locus YHR094C, strain hxt1, hits give low values 1 | locus YHR129C, strain ARP1, hits give low values 1.01 | locus YHR142W, strain chs7, hits give low values 0.946 | locus YHR200W, strain rpn10, hits give low values 0.998 | locus YIL066C, strain RNR3, hits give low values 1.01 | locus YIL073C, strain SPO22, hits give low values 1.02 | locus YIL125W, strain kgd1, hits give low values 0.997 | locus YIR030C, strain dcg1, hits give low values 0.997 | locus YJL092W, strain hpr5, hits give low values 0.957 | locus YJL095W, strain BCK1 (second series), hits give low values 0.978 | locus YJL095W, strain BCK1, hits give low values 1.02 and 1 | locus YJL115W, strain asf1, hits give low values 0.957 | locus YJL129C, strain trk1, hits give low values 0.917 | locus YJL134W, strain LCB3, hits give low values 1.01 | locus YJL154C, strain vps35, hits give low values 0.971 | locus YJL164C, strain tpk1, hits give low values 0.984 | locus YJL166W, strain qcr8, hits give low values 0.959 | locus YJL168C, strain set2, hits give low values 1 | locus YJL187C, strain SWE1 (second series), hits give low values 1.03 | locus YJL187C, strain SWE1, hits give low values 0.964 | locus YJR043C, strain POL32, hits give low values 1.03 | locus YJR066W, strain TOR1, hits give low values 0.949
